From PubChem BioAssay AID1159580 (chemical genetic matrix, 2015)
Several values for one entry are separate records, joined by “and”; a condition that tells them apart may be missing. Equal entries are not always repeated. Among all 5,500 compounds or so, about 2,000 (36%) were called active. Inconclusive results (about 18%) are left out. Cut-off read from the data, not from the text of the source: active = normalized growth mostly below about 0.91 (no sharp cut-off); inconclusive = no clear call, values can overlap the other calls; inactive = mostly above about 0.92. The list shows a part of the results.

Test: chemical genetic growth profiling, strain panel (AID 1159580);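 note: tested at 20 µM; growth read once vehicle control cultures reached saturation at 30 °C; 1 = growth at the plate median or of vehicle wells; lower values mean less growth of the strain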
Details: S. cerevisiae deletion strains, growth OD

Measured: normalized growth

NC(N)=NS(=O)(=O)c1ccc(N)cc1
inactive: locus YAL021C, strain ccr4, hits give low values 0.976 | locus YAL026C, strain drs2, hits give low values 0.991 | locus YAL030W, strain snc1, hits give low values 0.979 | locus YBL061C, strain skt5, hits give low values 0.991 | locus YBR009C, strain hhf1, hits give low values 0.981 | locus YBR021W, strain FUR4, hits give low values 1.02 | locus YBR023C, strain chs3, hits give low values 0.981 | locus YBR171W, strain sec66, hits give low values 0.994 | locus YBR229C, strain ROT2, hits give low values 1.01 | locus YBR231C, strain swc5, hits give low values 0.993 | locus YBR279W, strain paf1, hits give low values 0.986 | locus YCL011C, strain gbp2, hits give low values 0.981 | locus YCL016C, strain dcc1, hits give low values 0.983 | locus YCL029C, strain bik1, hits give low values 1 | locus YCL061C, strain MRC1, hits give low values 1.01 | locus YCL069W, strain vba3, hits give low values 0.991 | locus YCR088W, strain abp1, hits give low values 0.992 | locus YDL005C, strain med2, hits give low values 0.987 | locus YDL035C, strain GPR1, hits give low values 1.02 | locus YDL040C, strain nat1, hits give low values 0.975 | locus YDL074C, strain BRE1, hits give low values 1.04 | locus YDL101C, strain DUN1, hits give low values 1.02 | locus YDL134C, strain PPH21, hits give low values 1.01 | locus YDL185W, strain tfp1, hits give low values 1 | locus YDL192W, strain arf1, hits give low values 0.996 | locus YDR001C, strain nth1, hits give low values 0.99 | locus YDR069C, strain doa4, hits give low values 0.986 | locus YDR101C, strain arx1, hits give low values 0.995 | locus YDR137W, strain rgp1, hits give low values 1.03 | locus YDR150W, strain NUM1, hits give low values 1.02 | locus YDR159W, strain sac3, hits give low values 0.992 | locus YDR162C, strain NBP2, hits give low values 1.01 | locus YDR195W, strain ref2 0.934 | locus YDR297W, strain sur2, hits give low values 0.984 | locus YDR318W, strain mcm21, hits give low values 0.998 | locus YDR334W, strain swr1, hits give low values 0.979 | locus YDR335W, strain msn5, hits give low values 0.992 | locus YDR388W, hits give low values 0.999 | locus YDR392W, strain spt3, hits give low values 0.99 | locus YDR502C, strain sam2, hits give low values 0.997 | locus YEL003W, strain gim4, hits give low values 0.99 | locus YEL037C, strain rad23, hits give low values 0.983 | locus YEL061C, strain CIN8 (second series), hits give low values 0.974 | locus YEL061C, strain CIN8, hits give low values 1.01 | locus YER015W, strain faa2, hits give low values 0.985 | locus YER016W, strain bim1, hits give low values 0.987 | locus YER110C, hits give low values 0.993 | locus YER111C, strain swi4, hits give low values 0.993 | locus YER155C, strain BEM2 (second series), hits give low values 0.987 | locus YER155C, strain BEM2, hits give low values 1.01 | locus YER167W, strain BCK2, hits give low values 1 | locus YFR010W, strain ubp6, hits give low values 0.99 | locus YGL078C, strain dbp3, hits give low values 0.987 | locus YGL086W, strain mad1, hits give low values 1.01 | locus YGL167C, strain pmr1, hits give low values 0.987 | locus YGL173C, strain kem1, hits give low values 0.988 | locus YGL227W, strain vid30, hits give low values 0.974 | locus YGL240W, strain doc1, hits give low values 0.997 | locus YGL248W, strain PDE1, hits give low values 1.03 | locus YGL253W, strain hxk2, hits give low values 0.986 | locus YGR078C, strain PAC10, hits give low values 1.04 | locus YGR135W, strain pre9, hits give low values 0.989 | locus YGR252W, strain gcn5, hits give low values 0.963 | locus YHR013C, strain ard1, hits give low values 0.961 | locus YHR027C, strain rpn1, hits give low values 0.976 | locus YHR030C, strain SLT2, hits give low values 1.01 and 0.978 | locus YHR079C, strain IRE1 (second series), hits give low values 0.99 | locus YHR079C, strain IRE1, hits give low values 0.97 | locus YHR094C, strain hxt1, hits give low values 0.988 | locus YHR129C, strain ARP1, hits give low values 1.02 | locus YHR142W, strain chs7, hits give low values 0.988 | locus YHR200W, strain rpn10, hits give low values 0.985 | locus YIL066C, strain RNR3, hits give low values 1.03 | locus YIL073C, strain SPO22, hits give low values 0.989 | locus YIL125W, strain kgd1, hits give low values 0.989 | locus YIR030C, strain dcg1, hits give low values 0.994 | locus YJL092W, strain hpr5, hits give low values 0.991 | locus YJL095W, strain BCK1 (second series), hits give low values 0.988 | locus YJL095W, strain BCK1, hits give low values 1.05 and 0.986 | locus YJL115W, strain asf1, hits give low values 0.966 | locus YJL129C, strain trk1, hits give low values 0.984 | locus YJL134W, strain LCB3, hits give low values 1 | locus YJL154C, strain vps35, hits give low values 0.986 | locus YJL164C, strain tpk1, hits give low values 0.984 | locus YJL166W, strain qcr8, hits give low values 0.98 | locus YJL168C, strain set2, hits give low values 0.996 | locus YJL187C, strain SWE1 (second series), hits give low values 1.03 | locus YJL187C, strain SWE1, hits give low values 0.989 | locus YJR043C, strain POL32, hits give low values 1.05
